B1: GCGCCTCA (ssRNA)
RNA 1: GAGUUCUACAGUCCGACGAUCCCAACGCGCCUCACACCUGGAAUUCUCGGGUGCCAA
RNA 2: UGGAGUGUGACAAUGGUGUUUG
DNA 1: GATCGTCGGACTGTAGAACTC
DNA 2: TTGGCACCCGAGAATTCCA
modifications: constant regions annealed to DNA blockers; guide miR-122 5' phosphate
B2: ACACCCCG (ssRNA)
RNA 1: GAGUUCUACAGUCCGACGAUCCCAACACACCCCGCACCUGGAAUUCUCGGGUGCCAA
RNA 2: UGGAGUGUGACAAUGGUGUUUG
DNA 1: GATCGTCGGACTGTAGAACTC
DNA 2: TTGGCACCCGAGAATTCCA
modifications: constant regions annealed to DNA blockers; guide miR-122 5' phosphate
B3: ACATTTTA (ssRNA)
RNA 1: GAGUUCUACAGUCCGACGAUCCCAACACAUUUUACACCUGGAAUUCUCGGGUGCCAA
RNA 2: UGGAGUGUGACAAUGGUGUUUG
DNA 1: GATCGTCGGACTGTAGAACTC
DNA 2: TTGGCACCCGAGAATTCCA
modifications: constant regions annealed to DNA blockers; guide miR-122 5' phosphate
B4: GTGCCTTA (ssRNA)
RNA 1: GAGUUCUACAGUCCGACGAUCCCAACGUGCCUUACACCUGGAAUUCUCGGGUGCCAA
RNA 2: UGGAGUGUGACAAUGGUGUUUG
DNA 1: GATCGTCGGACTGTAGAACTC
DNA 2: TTGGCACCCGAGAATTCCA
modifications: constant regions annealed to DNA blockers; guide miR-122 5' phosphate
B5: GCACCCCG (ssRNA)
RNA 1: GAGUUCUACAGUCCGACGAUCCCAACGCACCCCGCACCUGGAAUUCUCGGGUGCCAA
RNA 2: UGGAGUGUGACAAUGGUGUUUG
DNA 1: GATCGTCGGACTGTAGAACTC
DNA 2: TTGGCACCCGAGAATTCCA
modifications: constant regions annealed to DNA blockers; guide miR-122 5' phosphate
B6: ATGTCTTA (ssRNA)
RNA 1: GAGUUCUACAGUCCGACGAUCCCAACAUGUCUUACACCUGGAAUUCUCGGGUGCCAA
RNA 2: UGGAGUGUGACAAUGGUGUUUG
DNA 1: GATCGTCGGACTGTAGAACTC
DNA 2: TTGGCACCCGAGAATTCCA
modifications: constant regions annealed to DNA blockers; guide miR-122 5' phosphate
B7: GCGCTCCG (ssRNA)
RNA 1: GAGUUCUACAGUCCGACGAUCCCAACGCGCUCCGCACCUGGAAUUCUCGGGUGCCAA
RNA 2: UGGAGUGUGACAAUGGUGUUUG
DNA 1: GATCGTCGGACTGTAGAACTC
DNA 2: TTGGCACCCGAGAATTCCA
modifications: constant regions annealed to DNA blockers; guide miR-122 5' phosphate
B8: ACACCTTA (ssRNA)
RNA 1: GAGUUCUACAGUCCGACGAUCCCAACACACCUUACACCUGGAAUUCUCGGGUGCCAA
RNA 2: UGGAGUGUGACAAUGGUGUUUG
DNA 1: GATCGTCGGACTGTAGAACTC
DNA 2: TTGGCACCCGAGAATTCCA
modifications: constant regions annealed to DNA blockers; guide miR-122 5' phosphate
B9: ACGTTCCA (ssRNA)
RNA 1: GAGUUCUACAGUCCGACGAUCCCAACACGUUCCACACCUGGAAUUCUCGGGUGCCAA
RNA 2: UGGAGUGUGACAAUGGUGUUUG
DNA 1: GATCGTCGGACTGTAGAACTC
DNA 2: TTGGCACCCGAGAATTCCA
modifications: constant regions annealed to DNA blockers; guide miR-122 5' phosphate
B10: GTGCTTCG (ssRNA)
RNA 1: GAGUUCUACAGUCCGACGAUCCCAACGUGCUUCGCACCUGGAAUUCUCGGGUGCCAA
RNA 2: UGGAGUGUGACAAUGGUGUUUG
DNA 1: GATCGTCGGACTGTAGAACTC
DNA 2: TTGGCACCCGAGAATTCCA
modifications: constant regions annealed to DNA blockers; guide miR-122 5' phosphate

Key:
Assay in all cases: RNA Bind-n-Seq (nitrocellulose filter binding and sequencing); miR-122 guide loaded in AGO2; 60 min incubation; 30 mM Tris pH 8.0, 100 mM potassium acetate, 2 mM magnesium acetate, 0.5 mM TCEP, 0.005% NP-40, 0.01 mg/ml yeast tRNA; 3 nM AGO2-miR-122, 100 nM RNA library; 60; high values mean tight binding
Details in all cases: protein: recombinant; tags: His6 (N-terminal, pFastBac HTA)
[1] = target: AGO2 WT (phosphosite mutant background) (Homo sapiens, UniProt Q9UKV8 1-859, S387D;S824A;S828D;S831D;S834A)
Summary of the method: (§1)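 His-tagged AGO2 was expressed in Sf9 insect cells by baculovirus, loaded with a synthetic guide RNA, and purified by Ni-NTA and a biotinylated capture oligo. Bound RNA was extracted, reverse-transcribed, barcode-amplified and Illumina-sequenced. Fold enrichment is each sequence's read fraction divided by its input-library read fraction.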

[2] = target: AGO2 L192P (Homo sapiens, UniProt Q9UKV8 1-859, L192P;S387D;S824A;S828D;S831D;S834A)
Summary of the method: as §1

[3] = target: AGO2 A367P (Homo sapiens, UniProt Q9UKV8 1-859, A367P;S387D;S824A;S828D;S831D;S834A)
Summary of the method: as §1

[4] = target: AGO2 T357M (Homo sapiens, UniProt Q9UKV8 1-859, T357M;S387D;S824A;S828D;S831D;S834A)
Summary of the method: as §1

[5] = target: AGO2 F182del (Homo sapiens, UniProt Q9UKV8 1-859, S387D;S824A;S828D;S831D;S834A;del182-182)
Summary of the method: as §1

AGO2 F182del, sequence (Q9UKV8 other isoform, or with tags, fused parts or gaps S387D;S824A;S828D;S831D;S834A;del182-182): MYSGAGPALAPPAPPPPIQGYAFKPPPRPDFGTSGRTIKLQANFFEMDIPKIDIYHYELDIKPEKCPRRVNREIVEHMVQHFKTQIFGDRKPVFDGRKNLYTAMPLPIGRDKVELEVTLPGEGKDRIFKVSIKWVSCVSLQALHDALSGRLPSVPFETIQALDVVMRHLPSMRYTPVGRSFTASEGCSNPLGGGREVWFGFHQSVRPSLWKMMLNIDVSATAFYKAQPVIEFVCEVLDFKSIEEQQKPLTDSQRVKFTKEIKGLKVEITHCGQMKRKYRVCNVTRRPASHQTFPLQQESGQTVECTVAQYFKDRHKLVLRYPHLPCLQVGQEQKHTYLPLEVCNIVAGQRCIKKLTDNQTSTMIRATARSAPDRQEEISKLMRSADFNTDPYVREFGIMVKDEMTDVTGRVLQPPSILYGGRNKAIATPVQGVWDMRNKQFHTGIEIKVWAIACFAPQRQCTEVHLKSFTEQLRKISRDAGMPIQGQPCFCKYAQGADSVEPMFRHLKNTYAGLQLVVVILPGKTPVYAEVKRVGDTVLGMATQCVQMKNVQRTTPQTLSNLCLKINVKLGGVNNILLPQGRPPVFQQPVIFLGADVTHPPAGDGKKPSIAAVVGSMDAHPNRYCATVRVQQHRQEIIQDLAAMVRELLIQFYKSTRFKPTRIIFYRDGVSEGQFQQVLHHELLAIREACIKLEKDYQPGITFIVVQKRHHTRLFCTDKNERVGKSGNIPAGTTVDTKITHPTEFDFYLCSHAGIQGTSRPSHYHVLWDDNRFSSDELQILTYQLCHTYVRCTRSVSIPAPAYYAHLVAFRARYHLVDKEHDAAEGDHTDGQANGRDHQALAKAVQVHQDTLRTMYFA
AGO2 A367P, sequence (Q9UKV8 whole entry A367P/S387D/S824A/S828D/S831D/S834A): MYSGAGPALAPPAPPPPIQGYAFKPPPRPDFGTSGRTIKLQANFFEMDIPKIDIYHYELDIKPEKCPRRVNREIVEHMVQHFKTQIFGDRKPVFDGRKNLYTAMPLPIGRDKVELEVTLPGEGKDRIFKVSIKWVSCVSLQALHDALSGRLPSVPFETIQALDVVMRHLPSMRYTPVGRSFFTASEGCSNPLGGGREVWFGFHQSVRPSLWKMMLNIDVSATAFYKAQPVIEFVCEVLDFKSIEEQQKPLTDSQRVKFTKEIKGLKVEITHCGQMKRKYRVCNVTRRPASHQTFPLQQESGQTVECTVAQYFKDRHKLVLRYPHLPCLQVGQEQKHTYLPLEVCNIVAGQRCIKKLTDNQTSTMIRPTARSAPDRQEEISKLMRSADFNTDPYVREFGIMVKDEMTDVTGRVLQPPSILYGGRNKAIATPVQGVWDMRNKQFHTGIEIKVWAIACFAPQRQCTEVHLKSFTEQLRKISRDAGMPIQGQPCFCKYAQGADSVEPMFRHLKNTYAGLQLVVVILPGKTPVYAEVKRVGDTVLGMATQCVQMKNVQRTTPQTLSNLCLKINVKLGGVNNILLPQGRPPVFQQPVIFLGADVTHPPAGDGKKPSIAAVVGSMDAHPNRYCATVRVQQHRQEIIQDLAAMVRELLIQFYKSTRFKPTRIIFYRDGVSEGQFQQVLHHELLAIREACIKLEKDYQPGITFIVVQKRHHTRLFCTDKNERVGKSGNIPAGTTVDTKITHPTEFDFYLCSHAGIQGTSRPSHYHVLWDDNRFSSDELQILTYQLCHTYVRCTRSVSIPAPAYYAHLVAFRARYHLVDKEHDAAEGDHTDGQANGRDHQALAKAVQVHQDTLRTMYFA
AGO2 L192P, sequence (Q9UKV8 whole entry L192P/S387D/S824A/S828D/S831D/S834A): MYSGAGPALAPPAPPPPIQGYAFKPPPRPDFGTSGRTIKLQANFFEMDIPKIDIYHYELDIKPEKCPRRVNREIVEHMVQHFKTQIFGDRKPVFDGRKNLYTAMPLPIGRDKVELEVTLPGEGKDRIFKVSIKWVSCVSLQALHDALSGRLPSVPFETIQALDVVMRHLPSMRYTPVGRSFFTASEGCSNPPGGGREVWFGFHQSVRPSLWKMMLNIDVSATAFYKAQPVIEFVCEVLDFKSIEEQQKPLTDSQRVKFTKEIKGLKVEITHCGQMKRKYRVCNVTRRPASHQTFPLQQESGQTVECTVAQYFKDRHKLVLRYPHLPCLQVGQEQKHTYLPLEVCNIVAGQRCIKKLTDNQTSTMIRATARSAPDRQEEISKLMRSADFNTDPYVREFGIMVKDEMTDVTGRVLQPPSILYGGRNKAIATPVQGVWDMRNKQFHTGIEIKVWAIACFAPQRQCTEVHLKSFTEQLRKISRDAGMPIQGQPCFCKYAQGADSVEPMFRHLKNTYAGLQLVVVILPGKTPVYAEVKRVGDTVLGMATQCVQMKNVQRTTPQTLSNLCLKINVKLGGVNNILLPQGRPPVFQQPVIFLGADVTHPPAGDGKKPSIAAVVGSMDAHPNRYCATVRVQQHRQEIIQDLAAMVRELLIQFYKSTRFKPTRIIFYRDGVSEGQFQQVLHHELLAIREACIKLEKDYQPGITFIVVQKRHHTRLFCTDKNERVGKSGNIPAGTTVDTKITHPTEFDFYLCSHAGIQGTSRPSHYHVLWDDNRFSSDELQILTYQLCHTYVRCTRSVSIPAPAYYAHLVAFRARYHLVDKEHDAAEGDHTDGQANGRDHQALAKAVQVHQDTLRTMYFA
AGO2 T357M, sequence (Q9UKV8 whole entry T357M/S387D/S824A/S828D/S831D/S834A): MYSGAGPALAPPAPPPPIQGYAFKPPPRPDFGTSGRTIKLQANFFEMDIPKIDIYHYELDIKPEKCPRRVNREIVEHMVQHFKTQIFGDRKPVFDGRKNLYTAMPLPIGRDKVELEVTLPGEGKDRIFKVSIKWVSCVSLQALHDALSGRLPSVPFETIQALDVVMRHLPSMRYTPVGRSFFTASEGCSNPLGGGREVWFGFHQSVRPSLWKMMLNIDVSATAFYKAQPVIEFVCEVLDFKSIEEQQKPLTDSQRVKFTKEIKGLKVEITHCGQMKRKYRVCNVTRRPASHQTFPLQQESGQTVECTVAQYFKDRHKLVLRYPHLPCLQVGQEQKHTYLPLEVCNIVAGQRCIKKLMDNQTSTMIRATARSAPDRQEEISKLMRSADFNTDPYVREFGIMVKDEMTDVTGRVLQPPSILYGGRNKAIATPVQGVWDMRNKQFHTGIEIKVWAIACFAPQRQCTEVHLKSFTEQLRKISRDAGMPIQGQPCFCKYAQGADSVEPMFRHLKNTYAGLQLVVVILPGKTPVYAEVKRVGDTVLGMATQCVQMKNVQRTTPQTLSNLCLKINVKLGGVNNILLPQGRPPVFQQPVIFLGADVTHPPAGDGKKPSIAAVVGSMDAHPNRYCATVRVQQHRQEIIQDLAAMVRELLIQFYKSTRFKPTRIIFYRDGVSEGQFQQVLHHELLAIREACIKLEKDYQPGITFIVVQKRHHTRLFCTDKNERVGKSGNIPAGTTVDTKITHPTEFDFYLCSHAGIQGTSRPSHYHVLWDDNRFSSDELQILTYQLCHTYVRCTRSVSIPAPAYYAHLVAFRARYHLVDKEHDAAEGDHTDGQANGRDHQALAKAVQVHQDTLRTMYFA
AGO2 WT (phosphosite mutant background), sequence (Q9UKV8 whole entry S387D/S824A/S828D/S831D/S834A): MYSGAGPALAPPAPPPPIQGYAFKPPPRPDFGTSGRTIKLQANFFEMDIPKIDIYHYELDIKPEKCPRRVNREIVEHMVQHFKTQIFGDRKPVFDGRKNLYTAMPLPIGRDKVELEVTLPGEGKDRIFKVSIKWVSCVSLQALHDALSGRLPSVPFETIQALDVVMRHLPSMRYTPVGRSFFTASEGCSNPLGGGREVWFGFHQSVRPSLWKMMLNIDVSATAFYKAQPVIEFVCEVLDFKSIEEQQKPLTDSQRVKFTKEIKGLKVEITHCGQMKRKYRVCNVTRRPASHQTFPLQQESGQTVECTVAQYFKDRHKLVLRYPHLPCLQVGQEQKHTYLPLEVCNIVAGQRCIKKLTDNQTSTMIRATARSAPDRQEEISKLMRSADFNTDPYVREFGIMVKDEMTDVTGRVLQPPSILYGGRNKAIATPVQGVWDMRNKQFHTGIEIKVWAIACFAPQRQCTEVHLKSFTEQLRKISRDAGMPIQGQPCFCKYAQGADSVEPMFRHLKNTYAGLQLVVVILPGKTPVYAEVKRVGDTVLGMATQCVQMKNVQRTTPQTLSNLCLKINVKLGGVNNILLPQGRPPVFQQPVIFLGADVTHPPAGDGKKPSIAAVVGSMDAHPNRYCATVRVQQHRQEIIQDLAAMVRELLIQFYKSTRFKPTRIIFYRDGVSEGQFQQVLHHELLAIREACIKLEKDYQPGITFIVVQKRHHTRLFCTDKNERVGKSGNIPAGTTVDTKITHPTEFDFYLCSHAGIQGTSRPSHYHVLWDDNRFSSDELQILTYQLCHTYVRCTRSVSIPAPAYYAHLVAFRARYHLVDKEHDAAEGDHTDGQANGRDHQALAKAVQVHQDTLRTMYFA

| Binder | binding signal [1] | binding signal [2] | binding signal [3] | binding signal [4] | binding signal [5] |
| --- | --- | --- | --- | --- | --- |
| B1 | 0.131 fold enrichment over input | 0.523 fold enrichment over input | 0.233 fold enrichment over input | 0.741 fold enrichment over input | 0.304 fold enrichment over input |
| B2 | 0.152 fold enrichment over input | 0.517 fold enrichment over input | 0.259 fold enrichment over input | 0.517 fold enrichment over input | 0.82 fold enrichment over input |
| B3 | 0.122 fold enrichment over input | 0.534 fold enrichment over input | 0.209 fold enrichment over input | 0.598 fold enrichment over input | 0.359 fold enrichment over input |
| B4 | 0.126 fold enrichment over input | 0.555 fold enrichment over input | 0.217 fold enrichment over input | 0.801 fold enrichment over input | – |
| B5 | 0.129 fold enrichment over input | 0.455 fold enrichment over input | 0.21 fold enrichment over input | 0.634 fold enrichment over input | 0.203 fold enrichment over input |
| B6 | 0.142 fold enrichment over input | 0.569 fold enrichment over input | 0.399 fold enrichment over input | 0.646 fold enrichment over input | 0.57 fold enrichment over input |
| B7 | 1.39 fold enrichment over input | 3.09 fold enrichment over input | 4.35 fold enrichment over input | 0.905 fold enrichment over input | 7.66 fold enrichment over input |
| B8 | 0.164 fold enrichment over input | 0.755 fold enrichment over input | 0.475 fold enrichment over input | 0.721 fold enrichment over input | 1.89 fold enrichment over input |
| B9 | 0.137 fold enrichment over input | 0.603 fold enrichment over input | 0.333 fold enrichment over input | 0.66 fold enrichment over input | 0.976 fold enrichment over input |
| B10 | 0.127 fold enrichment over input | 0.455 fold enrichment over input | 0.192 fold enrichment over input | 0.624 fold enrichment over input | – |

Source: publication PMC12529666, “Dysregulation of AGO2-miRNA dynamics underlies the AGO2-associated Lessel–Kreienkamp syndrome”
